Test [1] addresses Oxysterols receptor LXR-alpha (Homo sapiens) (UniProt Q13133). The experiment in a line: ATG_LXRa_TRANS: Attagene TRANS-FACTORIAL HepG2 Assay for human Liver X Receptor alpha (LXRa) (AID 2282980). Particulars: HepG2 Attagene TRANS reporter, LXRa transactivation. The procedure, abridged: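 HepG2 cells were transiently transfected with multiplexed reporter units driven by chimeric LXRa–GAL4 fusion proteins, then dosed for 24 h. Reporter mRNA was quantified by RT-PCR, fluorescent labelling and capillary electrophoresis; gain of signal fitted against DMSO baseline.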

In test [2] the target is Oxysterols receptor LXR-beta (Homo sapiens) (UniProt P55055). Kind of test: ATG_LXRb_TRANS: Attagene TRANS-FACTORIAL HepG2 Assay for human Liver X Receptor beta (LXRb) (AID 2282981). Particulars: HepG2 Attagene TRANS GAL4-LXRb reporter, mRNA. The procedure, abridged:
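Readout: fluorescent reporter mRNA fragments resolved by capillary electrophoresis after RT-PCR. System: transiently transfected human HepG2, exogenous LXRb-Gal4 chimera driving GAL4-UAS reporter, 24 h dosing. Activity fitted upward against DMSO baseline.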

Test [3] has as its target Hepatocyte nuclear factor 4-alpha (Homo sapiens) (UniProt P41235). The experiment in a line: ATG_HNF4a_TRANS: Attagene TRANS-FACTORIAL HepG2 Assay for human Hepatocyte Nuclear Factor 4 alpha (HNF4a) (AID 2282982). Conditions: HepG2 HNF4a transactivation reporter, mRNA readout. The procedure, abridged: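 Transient MRTU transfection of HepG2, 24 h dosing. Readout: reporter mRNA via RT-PCR + capillary electrophoresis, fluorescence; activity fit upward relative to DMSO control.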

The nature of test [4]: ATG_M_06_TRANS: Attagene TRANS-FACTORIAL HepG2 Assay for M06 Transcription Factor (Internal Marker) (AID 2282983).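 As to AC50: potency for rise in reporter mRNA above DMSO baseline.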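 As to outcome: reporter transcript level by RT-PCR then capillary electrophoresis fluorescence.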 Particulars: HepG2 Attagene TRANS M06 internal marker reporter. A digest of the protocol:
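In this multiplexed HepG2 system, compounds are incubated 24 h with cells carrying GAL4-UAS reporter units. Reporter RNA is amplified and resolved by capillary electrophoresis, and induction is scored against DMSO.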

A short description of test [5]: ATG_M_32_TRANS: Attagene TRANS-FACTORIAL HepG2 Assay for M32 Transcription Factor (Internal Marker) (AID 2282984).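 Also: transcript level of a background control reporter unit measured by RT-PCR and capillary electrophoresis.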 Particulars: HepG2 Attagene TRANS M32 internal marker reporter. The procedure, abridged: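 Read-out: fluorescent reporter cDNA fragments resolved by capillary electrophoresis after RT-PCR of total RNA. Transfected HepG2 cells were exposed to chemical for 24 h. Activity scored in the positive direction relative to DMSO.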

Test [6] deals with Nuclear receptor subfamily 4 group A member 2 (Homo sapiens) (UniProt P43354). Kind of test: ATG_NURR1_TRANS: Attagene TRANS-FACTORIAL HepG2 Assay for human Nuclear Receptor Related Protein 1 (NURR1) (AID 2282985). Particulars: HepG2 Attagene TRANS reporter, mRNA readout. The procedure, abridged: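 Read-out: reporter mRNA induction by RT-PCR plus capillary electrophoresis with fluorescence detection, after 24 h dosing of transfected HepG2 cells. Exogenous NR-Gal4 chimera activity drives GAL4-UAS reporter; activity fitted upward versus DMSO.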
Sequence of Nuclear receptor subfamily 4 group A member 2 (Homo sapiens) (P43354 whole entry, looked up, the tested form may be a part): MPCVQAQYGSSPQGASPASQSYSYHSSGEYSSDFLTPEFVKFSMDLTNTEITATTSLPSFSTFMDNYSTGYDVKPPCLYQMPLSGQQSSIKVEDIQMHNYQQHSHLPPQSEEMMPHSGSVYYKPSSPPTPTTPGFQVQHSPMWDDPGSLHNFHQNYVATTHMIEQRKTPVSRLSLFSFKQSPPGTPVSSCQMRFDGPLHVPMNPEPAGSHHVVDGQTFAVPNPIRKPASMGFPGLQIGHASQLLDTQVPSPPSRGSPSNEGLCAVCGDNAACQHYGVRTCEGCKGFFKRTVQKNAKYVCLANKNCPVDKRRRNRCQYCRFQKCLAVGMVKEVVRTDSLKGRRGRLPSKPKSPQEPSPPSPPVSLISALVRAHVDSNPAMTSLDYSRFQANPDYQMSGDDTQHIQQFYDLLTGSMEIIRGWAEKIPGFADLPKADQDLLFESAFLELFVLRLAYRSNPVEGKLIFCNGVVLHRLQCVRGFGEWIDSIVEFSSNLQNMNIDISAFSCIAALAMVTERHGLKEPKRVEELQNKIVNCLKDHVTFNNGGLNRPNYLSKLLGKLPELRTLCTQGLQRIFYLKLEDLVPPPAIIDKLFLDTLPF

For test [7], the target named is Transcriptional activator Myb (Homo sapiens) (UniProt P10242). The experiment in a line: ATG_Myb_CIS: Attagene CIS-FACTORIAL HepG2 Assay for human Myeloblastosis (Myb) Proto-Oncogene Transcription Factor (AID 2282986; active = hit-call score of the fitted dose curve at least 0.9, where 1 is the maximum; inactive = score below 0.9). Particulars: HepG2 Attagene CIS-FACTORIAL Myb reporter transcription; actives raise or lower the signal. The procedure, abridged: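 HepG2 cells were transiently transfected with cis-regulated multiple reporter transcription units reflecting endogenous Myb activity, then exposed to compound for 24 hours. Reporter mRNA was measured by RT-PCR with capillary electrophoresis; bidirectional fitting versus DMSO baseline.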
Sequence of Transcriptional activator Myb (Homo sapiens) (P10242 whole entry, looked up): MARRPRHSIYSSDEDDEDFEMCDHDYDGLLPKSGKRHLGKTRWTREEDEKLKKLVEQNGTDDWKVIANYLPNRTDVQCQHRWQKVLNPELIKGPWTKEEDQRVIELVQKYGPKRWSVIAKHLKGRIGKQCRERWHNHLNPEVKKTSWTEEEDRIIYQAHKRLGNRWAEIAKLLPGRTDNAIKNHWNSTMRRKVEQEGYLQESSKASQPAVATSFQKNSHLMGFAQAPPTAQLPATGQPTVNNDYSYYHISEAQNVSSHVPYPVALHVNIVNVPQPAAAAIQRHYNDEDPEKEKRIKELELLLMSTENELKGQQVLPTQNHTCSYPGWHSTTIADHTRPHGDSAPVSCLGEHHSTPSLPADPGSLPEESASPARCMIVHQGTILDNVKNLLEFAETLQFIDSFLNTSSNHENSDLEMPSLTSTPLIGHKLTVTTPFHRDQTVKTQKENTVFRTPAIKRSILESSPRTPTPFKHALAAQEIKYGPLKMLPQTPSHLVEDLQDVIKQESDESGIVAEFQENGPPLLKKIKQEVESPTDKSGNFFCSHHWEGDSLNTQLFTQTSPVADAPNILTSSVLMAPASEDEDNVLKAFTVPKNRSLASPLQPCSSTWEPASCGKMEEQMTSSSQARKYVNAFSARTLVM

Test [8] can be described thus: ATG_NFI_CIS: Attagene CIS-FACTORIAL HepG2 Assay for human Nuclear Factor I (NFI) (AID 2282989; active = hit-call score of the fitted dose curve at least 0.9, where 1 is the maximum; inactive = score below 0.9). Conditions: HepG2 cis-regulatory reporter, NFI response element transcription; actives raise or lower the signal. The procedure, abridged: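 HepG2, transient MRTU, 24 h exposure; RNA→cDNA→PCR→FAM label→HpaI→CE fluorescence. Bidirectional fit, DMSO = baseline.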
Test [9] deals with Nuclear respiratory factor 1 (Homo sapiens) (UniProt Q16656). Kind of test: ATG_NRF1_CIS: Attagene CIS-FACTORIAL HepG2 Assay for human Nuclear Respiratory Factor 1 (NRF1) Orphan Gene (AID 2282987; active = hit-call score of the fitted dose curve at least 0.9, where 1 is the maximum; inactive = score below 0.9). Conditions: HepG2 NRF1 cis-element reporter, Attagene multiplex; actives raise or lower the signal. The procedure, abridged:
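HepG2 cells transiently transfected with multiple reporter transcription units under cis-regulatory promoter control, so endogenous transcription-factor activity is read. After 24 h compound exposure, reporter mRNA quantified by RT-PCR, fluorescent labelling, HpaI digestion and capillary electrophoresis; bidirectional fitting versus DMSO.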

Several values for one entry are separate records, joined by “and”; a condition that tells them apart may be missing. Identical values can stand only once. Inconclusive results are not listed. The source holds several records for some structures; these can differ, active in one and inactive in another. Activity calls are given as the source filed them. The calls were made as follows, unless noted: active = hit-call score of the fitted dose curve at least 0.9, where 1 is the maximum; inconclusive = response in the unintended direction; inactive = score below 0.9.

Sequence of Oxysterols receptor LXR-alpha (Homo sapiens) (Q13133 whole entry, looked up, the tested form may be a part): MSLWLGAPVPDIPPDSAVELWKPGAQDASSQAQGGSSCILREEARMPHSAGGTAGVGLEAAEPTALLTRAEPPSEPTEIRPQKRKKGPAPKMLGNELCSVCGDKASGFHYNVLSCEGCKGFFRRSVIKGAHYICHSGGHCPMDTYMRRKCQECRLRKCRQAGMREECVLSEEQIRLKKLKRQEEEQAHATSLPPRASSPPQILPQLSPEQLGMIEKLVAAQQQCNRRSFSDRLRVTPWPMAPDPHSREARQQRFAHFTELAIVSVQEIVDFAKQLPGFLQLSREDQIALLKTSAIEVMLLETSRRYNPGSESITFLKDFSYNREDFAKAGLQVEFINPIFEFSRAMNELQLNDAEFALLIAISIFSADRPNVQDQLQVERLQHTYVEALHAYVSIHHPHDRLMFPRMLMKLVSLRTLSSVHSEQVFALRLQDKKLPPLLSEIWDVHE
Sequence of Hepatocyte nuclear factor 4-alpha (Homo sapiens) (P41235 whole entry, looked up): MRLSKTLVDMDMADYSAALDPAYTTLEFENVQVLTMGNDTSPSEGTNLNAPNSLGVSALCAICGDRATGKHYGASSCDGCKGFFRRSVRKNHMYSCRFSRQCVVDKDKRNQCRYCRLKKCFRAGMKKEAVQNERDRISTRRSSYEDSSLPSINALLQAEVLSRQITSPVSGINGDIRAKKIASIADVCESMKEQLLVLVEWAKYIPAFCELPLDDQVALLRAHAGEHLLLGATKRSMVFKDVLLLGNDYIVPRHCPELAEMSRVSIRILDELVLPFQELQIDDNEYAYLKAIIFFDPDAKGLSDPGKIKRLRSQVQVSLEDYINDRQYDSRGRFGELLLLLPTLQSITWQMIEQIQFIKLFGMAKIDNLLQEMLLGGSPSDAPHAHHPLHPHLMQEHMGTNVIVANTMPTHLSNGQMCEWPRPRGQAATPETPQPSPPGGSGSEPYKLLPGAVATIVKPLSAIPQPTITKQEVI
Sequence of Oxysterols receptor LXR-beta (Homo sapiens) (P55055 whole entry, looked up, the tested form may be a part): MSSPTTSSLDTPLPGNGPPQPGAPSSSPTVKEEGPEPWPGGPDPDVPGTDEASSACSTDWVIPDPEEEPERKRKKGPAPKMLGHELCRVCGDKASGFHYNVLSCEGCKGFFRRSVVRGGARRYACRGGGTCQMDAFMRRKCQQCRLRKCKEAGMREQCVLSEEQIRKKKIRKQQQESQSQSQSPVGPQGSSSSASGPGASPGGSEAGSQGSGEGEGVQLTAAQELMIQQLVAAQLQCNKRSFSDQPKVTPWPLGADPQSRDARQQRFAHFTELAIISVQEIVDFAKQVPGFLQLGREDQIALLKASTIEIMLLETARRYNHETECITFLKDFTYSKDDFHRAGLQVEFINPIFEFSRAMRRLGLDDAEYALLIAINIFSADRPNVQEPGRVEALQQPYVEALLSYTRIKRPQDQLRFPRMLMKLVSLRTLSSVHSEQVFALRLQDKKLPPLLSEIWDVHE
Sequence of Nuclear respiratory factor 1 (Homo sapiens) (Q16656 whole entry, looked up): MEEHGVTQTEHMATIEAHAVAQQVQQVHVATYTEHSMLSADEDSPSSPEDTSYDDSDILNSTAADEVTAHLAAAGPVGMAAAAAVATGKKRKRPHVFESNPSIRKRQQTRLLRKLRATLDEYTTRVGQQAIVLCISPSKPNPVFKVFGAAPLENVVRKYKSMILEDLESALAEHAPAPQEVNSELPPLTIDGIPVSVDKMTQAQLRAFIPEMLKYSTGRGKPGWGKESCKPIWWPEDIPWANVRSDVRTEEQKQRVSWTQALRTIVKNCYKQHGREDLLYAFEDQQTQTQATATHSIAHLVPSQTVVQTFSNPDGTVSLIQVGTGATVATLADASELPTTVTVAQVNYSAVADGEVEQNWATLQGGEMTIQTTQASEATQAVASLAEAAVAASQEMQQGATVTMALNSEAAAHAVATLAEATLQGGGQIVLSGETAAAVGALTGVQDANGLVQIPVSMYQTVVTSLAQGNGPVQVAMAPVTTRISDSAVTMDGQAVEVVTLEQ

`N#Cc1ccccn1`: the outcome in test [1], in test [2], in test [3], in test [4], in test [5] and in [6] was inactive. For the same compound, the call in test [7] and in test [8] was inactive.
Consider `ClC1=C(Cl)[C@]2(Cl)[C@@H]3[C@@H](Cl)[C@@H](Cl)C[C@@H]3[C@@]1(Cl)C2(Cl)Cl`, for which the call in [1], in [2], in test [4], in test [5], in [7] and in test [9] was inactive. Further, the outcome in test [8] was inactive.
As for `CCOC(=O)Nc1cccc(OC(=O)Nc2ccccc2)c1`, the outcome in [1], in test [2], in [3], in [7] and in test [8] was inactive.
On to `Oc1cccc2cccnc12`, for which the compound was classed as inactive in test [1], in test [2], in test [3], in test [4], in test [7] and in test [9]. Also, the compound was classed as inactive in test [8].
For `O=c1[nH]c(=O)[nH]c(=O)[nH]1`, the result in [1], in test [2], in test [3], in test [5], in [6] and in [7] was inactive. In addition, the outcome in test [9] and in [8] was inactive.
As to `C[C@@H]1C[C@@H]([C@H](O)CC2CC(=O)NC(=O)C2)C(=O)[C@@H](C)C1`, the compound was classed as inactive in test [1], in [2], in test [3], in test [4], in test [5] and in test [6]. Further, the compound was classed as inactive in [7], in [9] and in [8].
With `CCc1ccccc1N`, the result in test [1], in test [2], in test [3], in test [5], in test [7] and in test [9] was inactive. Besides, the result in test [8] was inactive.
In the case of `CC(C)C1CCC(Cc2ccc(Cl)cc2)C1(O)Cn1cncn1` (stereo unspecified), the call in [1], in test [2], in test [4], in test [5], in test [7] and in [9] was inactive. In test [8], the result was inactive.
`O=C(O)C(F)(F)C(F)(F)C(F)(F)C(F)(F)C(F)(F)C(F)(F)C(F)(F)C(F)(F)C(F)(F)C(F)(F)F`: the AC50 was 57.2 µM (active) in test [1]; 129 µM (active) in test [4]; 154 µM (active) in test [7]; 162 µM (active) and 31.1 µM (active) in test [9]; 157 µM (active) in [8]. For the same compound, the compound was called inactive in [1], in test [2], in test [3], in test [5], in test [6] and in test [7]. Moreover, the result in test [8] was inactive.
With `Cc1ccccc1C(=O)Nc1cccc(OC(C)C)c1`, the compound was classed as inactive in test [1], in test [2], in test [3], in [5], in [7] and in [8].
In the case of `COP(=S)(OC)Oc1cc(Cl)c(Cl)cc1Cl`, the compound was called inactive in [1], in test [2], in test [3], in test [4], in test [6] and in test [7]. Moreover, the outcome in [9] and in test [8] was inactive.
Turning to `COP(=S)(OC)Oc1ccc(S(=O)(=O)N(C)C)cc1`, the call in test [1], in [2], in [3], in [4], in [7] and in test [8] was inactive.
Turning to `CC(=O)[O][Hg][c]1ccccc1`, the call in test [1], in [2], in test [4], in test [7] and in [9] was inactive. Besides, the AC50 in test [8] is 3.71 µM (active).
`N#CN=C(N)N`: the outcome in test [1], in [3], in test [4], in test [5], in test [6] and in [7] was inactive. The compound was classed as inactive in test [9] and in test [8].
As for `CCCCOCCOC(C)=O`, the result in test [1], in test [4], in test [5], in test [7], in [9] and in [8] was inactive.
As to `CC1CN1P(=O)(N1CC1C)N1CC1C` (stereo unspecified), the compound was classed as inactive in test [1], in test [3], in [4], in [7], in test [9] and in [8].
Regarding `COC(=O)c1sccc1S(=O)(=O)NC(=O)Nc1nc(C)nc(OC)n1`, the compound was classed as inactive in test [1], in [2], in test [6], in test [7] and in test [8].
With `O=C(Cl)c1ccc(Cl)cc1`, the compound was classed as inactive in [1], in test [2], in test [4], in test [5], in [7] and in [9]. Also, the outcome in test [8] was inactive.
In the case of `N#CCc1ccc(Cl)cc1`, the call in [1], in test [4], in test [7], in [9] and in test [8] was inactive.
As for `C[C@H]1CCCC(=O)CCC/C=C/c2cc(O)cc(O)c2C(=O)O1`, the call in [1], in [3], in test [4], in test [6], in test [7] and in test [8] was inactive. The AC50 in test [9] is 39.4 µM (active).
For the compound `CC(C)c1ccc(CO)cc1`, the compound was classed as inactive in test [1], in test [4], in test [5], in [7], in test [9] and in test [8].
Take `CCCCCCCCCl`: the call in test [1], in test [3], in test [4], in [6], in test [7] and in test [9] was inactive. The call in test [8] was inactive.
As for `CCOP(=S)(OCC)SCCS(=O)(=O)CC`, the compound was called inactive in test [1], in test [2], in [7], in test [9] and in test [8].
`C=C(C)C#N`: the call in [1], in [3], in [5], in [7], in test [9] and in test [8] was inactive.
On to `CC1(C)Cc2cccc(O)c2O1`, for which the outcome in test [1], in [3], in test [4], in [6], in test [7] and in test [9] was inactive. In addition, the compound was called inactive in [8].
Turning to `CCOP(=S)(OCC)Oc1ccc(S(C)=O)cc1` (stereo unspecified), the compound was classed as inactive in test [1], in test [2], in [7], in test [9] and in test [8].
For the compound `OCc1ccco1`, the call in test [1], in test [3], in [4], in [7], in [9] and in [8] was inactive.
With `c1ccc(N=NNc2ccccc2)cc1`, the compound was classed as inactive in [1], in test [3], in test [4], in test [7] and in test [9]. For the same compound, the AC50 is 39.7 µM (active) in test [6] and 180 µM (active) in [8].
With `CCSC(C)CC1CC(=O)C(C(CC)=NOC/C=C/Cl)=C(O)C1` (stereo unspecified), the outcome in [1], in [4], in test [5], in [6], in [7] and in test [8] was inactive.
For the compound `C=CC(=O)N(C)C`, the call in test [1], in [2], in test [4], in test [5], in [7] and in [8] was inactive.

As usually defined, the AC50 is the concentration giving half of the maximal activity seen.

The values above are taken from PubChem BioAssay (EPA / NIEHS).
